This note sets out measurements from PubChem BioAssay (Tox21).

Inconclusive results are not listed. Calls of active or inactive are those of the source. Calls follow the shape of the dose curve; as a rule, active = well fitted cell-killing curve with a large enough effect in the repeat runs; inconclusive = weak or mixed curves, or effect the other way; inactive = flat fitted curve, though single readings scatter.
% is scaled to controls: 0 for no effect and ±100 for the full control effect.

This experiment in a line: qHTS RealTime-Glo MT Cell Viability Assay in HEK293 cells - 0 hour (AID 1224880). Also: top concentration of the series differs between compounds; nearly all actives have a fitted effect of over 45% in size. To be noted: RealTime-Glo luminescence; series mostly up to 76.8 µM. From the text:
U.S. Tox21 Program National Center for Advancing Translational Sciences [NCATS] NIH Chemical Genomics Center [NCGC] U.S. Environmental Protection Agency [EPA] National Institutes of Environmental Health Sciences [NIEHS] National Toxicology Program [NTP] U.S. Food and Drug Administration [FDA] Tox21 Assay Overview: Measure of cell viability is critical in the cell-base assay. Analysis of cell viability is necessary for the characterization of cell responses to cytotoxic drugs and environmental stress. A RealTime-Glo MT Cell Viability Assay to monitor cell viability in real time of continues cell culture during 40 hours of compound treatment was used to screen Tox21 10K library compounds in Hek293 cells. The RealTime-Glo MT Cell Viability Assay is a nonlytic, homogeneous, bioluminescent method to measure cell viability in real time using a simple, plate-based method. The assay involves adding NanoLuc luciferase and a cell-permeant prosubstrate to cells in culture. Viable cells reduce the proprietary prosubstrate to generate a substrate for NanoLuc luciferase. This substrate diffuses from cells into the surrounding culture medium, where it is rapidly used by the NanoLuc Enzyme to produce a luminescent signal. The signal correlates with the number of viable cells, making the assay well suited for cytotoxicity studies.
Tox21 Assay Protocol Summary: The mixture of Hek293 cell suspension and reagents were dispensed at 600cells/6 ul/well in 1536-well tissue culture treated black solid bottom plates using a Multidrop dispenser. After the assay plates were incubated at a 37 C/5% CO2 incubator for 5 hours, 23 nL of compounds dissolved in DMSO, positive and negative controls was transferred to the assay plate by a pintool work station. The plates were incubated at 37 C for 40 hours. The luminescence intensity were measured at 0h, 8h, 16h, 24h, 32h and 40h time points using ViewLux plate reader during compound treatment.
For orientation: In qHTS, concentration-response curves come from the screen itself.
`C=C(C)[C@@H]1CCC2=CC(=O)C[C@@H](C)[C@]2(C)C1`: the molecule was called inactive.

Take `Cc1cc(C)cc(OCC2CNC(=O)O2)c1` (stereo not given): the call was inactive. The same measure, in the same setting: the same measure for `Nc1ccc2cc(S(=O)(=O)O)ccc2c1`: “inactive”; for `CC12CCC(CC1=O)C2(C)C` (stereo not given): “inactive”; for `CN1[C@@H]2CC[C@H]1CC(NC(=O)n1c(=O)[nH]c3ccccc31)C2` (stereo not given in full): “inactive”. On the same count and under the same terms, to `O=C1CC2(CCCC2)CC(=O)N1` belongs “inactive”; to `C1=C\CC/C=C\CC/C=C\CC/1`, “inactive”. Same read-out and setting: the same measure for `O=C(O)CCNC(=O)c1ccc(N=Nc2ccc(O)c(C(=O)O)c2)cc1`: “inactive”; for `NC(=O)Nc1nc2ccccc2[nH]1`: “inactive”; for `CNC(=O)c1c(I)c(NC(=O)CCCCC(=O)Nc2c(I)c(C(=O)O)c(I)c(C(=O)NC)c2I)c(I)c(C(=O)O)c1I`: “inactive”.

As for `COc1cc(C(=O)N2CCOCC2)cc(OC)c1OC`, the outcome was inactive. The same measure, in the same setting: the same measure for `C=CC(=O)N1CCOCC1`: “inactive”; for `CC(C)=CCC/C(C)=C/C(=O)O`: “inactive”; for `Fc1ccccc1-c1ccccc1`: “inactive”. For `CCCCCCCCCCCCCCCCCCOCC(O)CO` (stereo not given), the molecule was classed as inactive. Still for that read-out and setting: to `CC(C)CCCC(C)NCCC(C)C` (stereo not given) belongs “inactive”; to `C#CC(O)CCCCC` (stereo not given), “inactive”; to `CCCCCCCCCCCCCCCCCC(=O)OCCCCCCCCCCCCCC(C)C`, “inactive”. As to `Nc1cc(N)cc(C(=O)O)c1`, the molecule was classed as inactive. Same read-out and setting: to `CCCc1ccccc1O` belongs “inactive”; to `O=C(O)c1ccc[n+]([O-])c1`, “inactive”; to `C=CCSCC1Nc2cc(Cl)c(S(N)(=O)=O)cc2S(=O)(=O)N1` (stereo not given), “inactive”. On the same count and under the same terms, to `CCC(C(=O)NC(N)=O)c1ccccc1` (stereo not given) belongs “inactive”; to `CCCCC=O`, “inactive”. Turning to `NC(=S)Nc1cccc2ccccc12`, the activity change, negative = cytotoxicity was 29.3% [at 6.97 µM] (inactive).

As for `COc1nc(C)nc(N)n1`, the outcome was inactive.

Take `CO[Si](OC)(OC)OC`: the result was inactive. Still for that read-out and setting: to `CCC(=O)Nc1cccc(N)c1` belongs “inactive”; to `Cc1onc(-c2ccccc2)c1-c1ccc(S(N)(=O)=O)cc1`, “inactive”; to `O=S(=O)(O)c1ccccc1O`, “inactive”. As to `O=C(CCOCCOCCOCCOCCC(=O)Nc1c(I)cc(I)c(C(=O)O)c1I)Nc1c(I)cc(I)c(C(=O)O)c1I`, the outcome was inactive. Still for that read-out and setting: the same measure for `OCCN1C[C@H](O)[C@@H](O)[C@H](O)[C@H]1CO`: “inactive”; for `CCCCCN(CCCCC)C(=O)C(CCC(=O)O)NC(=O)c1ccc(Cl)c(Cl)c1` (stereo not given): “inactive”; for `NS(=O)(=O)c1cc2c(cc1C(F)(F)F)NC(Cc1ccccc1)NS2(=O)=O` (stereo not given): “inactive”. On the same count and under the same terms, the same measure for `O=c1[nH]c2ccccc2c(=O)n1CCCl`: “inactive”. Take `Cc1ccccc1Br`: the outcome was inactive. On the same count and under the same terms, to `CC(=O)N[C@@H](CCC(N)=O)C(=O)O` belongs “inactive”. Still for that read-out and setting: to `OC1OC[C@@H](O)[C@H](O)[C@H]1O` (stereo not given in full) belongs “inactive”; to `COc1cc(C)cc(O)c1`, “inactive”. In the case of `NCC[C@H](O)C(=O)N[C@@H]1C[C@H](N)[C@@H](O[C@H]2O[C@H](CN)[C@@H](O)[C@H](O)[C@H]2O)[C@H](O)[C@H]1O[C@H]1O[C@H](CO)[C@@H](O)[C@H](N)[C@H]1O`, the activity change, negative = cytotoxicity is 1.06% [at 0.29 µM] (inactive).
